One may read the inhibition as the change of the read-out against control, counted positive when it falls.

Inhibition data for 35 compounds are collected here from ChEMBL document CHEMBL3433997, “St. Jude Leishmania screening dataset” (2016).

Common to all, as to assay type: functional
Assay [1] has as its target Solute carrier family 2, facilitated glucose transporter member 1 (Homo sapiens) (UniProt P11166). The assay can be described thus: ST_JUDE_LEISH: Cytotoxicity at 2uM final concentration against transgenic Leishmania Mexicana promastigotes LmGLUT1 that are glucose transport deficient and complemented with the human glucose transporter GLUT1. Activity is measured by DNA content using SYBR green in vitro.

Assay [2] deals with Hexose transporter 1 (Plasmodium falciparum) (UniProt O97467). The assay can be described thus: ST_JUDE_LEISH: Cytotoxicity at 2uM final concentration against transgenic Leishmania Mexicana promastigotes LmPfHT that are glucose transport deficient and complemented with the Plasmodium falciparum hexose transporter. Activity is measured by DNA content using SYBR green in vitro.

In assay [3] the target is Glucose transporter (Leishmania mexicana) (UniProt O61059). The assay can be described thus: ST_JUDE_LEISH: Cytotoxicity at 2uM final concentration against transgenic Leishmania Mexicana promastigotes LmGT2 that are glucose transport deficient and complemented with the L. Mexicana glucose transporter 2. Activity is measured by DNA content using SYBR green in vitro.

Sequence of Solute carrier family 2, facilitated glucose transporter member 1 (Homo sapiens) (P11166 whole entry): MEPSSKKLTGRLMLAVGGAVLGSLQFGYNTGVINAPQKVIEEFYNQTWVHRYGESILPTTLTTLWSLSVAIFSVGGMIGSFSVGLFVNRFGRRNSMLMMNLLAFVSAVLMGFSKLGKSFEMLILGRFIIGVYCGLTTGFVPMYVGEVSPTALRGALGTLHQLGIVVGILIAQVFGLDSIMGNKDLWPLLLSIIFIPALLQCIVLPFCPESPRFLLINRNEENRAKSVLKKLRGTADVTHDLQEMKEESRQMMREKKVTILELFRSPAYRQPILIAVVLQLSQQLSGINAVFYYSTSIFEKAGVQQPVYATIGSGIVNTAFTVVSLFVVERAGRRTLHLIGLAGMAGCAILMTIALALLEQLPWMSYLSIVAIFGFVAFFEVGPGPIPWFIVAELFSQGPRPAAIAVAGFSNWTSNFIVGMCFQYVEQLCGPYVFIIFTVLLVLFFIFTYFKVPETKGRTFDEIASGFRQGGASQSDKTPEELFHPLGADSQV

As to `CN1CCCC(CN2CCN(Cc3ccc(-c4cccc(-c5nc6cc(F)ccc6[nH]5)c4)cc3)CC2)C1` (stereo not given), the results for the inhibition in assay [1], in assay [2] and in assay [3] were -0.56%, 1.31% and 2.3%, respectively.
Consider `COc1cc(Cc2cnc(N)nc2N)ccc1OCc1ccc(F)c(F)c1`, for which the inhibition came to 3.03% in assay [1], 5.38% in assay [2] and 4.59% in assay [3].
For `CCNC(=O)Nc1ccc(N(C)c2ccnc(Nc3ccc(CS(C)(=O)=O)cc3)n2)cc1`, in that order: 13.5%, 12.2% and 9.58%.
Take `O=C(Nc1ccc(C(F)(F)F)cc1)NC1CCN(c2ccnc3cc(Cl)ccc23)C1` (stereo not given): the inhibition came out at 3.59% in assay [1], 3.27% in assay [2] and 0.73% in assay [3].
In the case of `CN1CCC(C(=O)Nc2cccc(-c3ccc(-c4nc5cc(C(F)(F)F)ccc5[nH]4)cc3)c2)CC1`, the results for the inhibition in assay [1], in assay [2] and in assay [3] were 4.82%, 2.75% and 3.82%, respectively.
Regarding `CCCCNC(=O)C(C)NC(=O)c1ccc(O)c(-c2ccc(Cl)c(Cl)c2)c1` (stereo not given), the inhibition in assay [1] is -0.19%; in assay [2] it was -0.53%; in assay [3], 0.05%.
Turning to `COc1ccc(CCNC(=O)c2cc(C)ccc2O)cc1-c1ccc(C(C)(C)C)cc1`, the inhibition in assay [1] came to 4.36%; in assay [2] it was 2.89%; in assay [3] it was 4.35%.
In the case of `CN1CCN(Cc2cc3cc(NC(=O)/C=C/c4ccc(Cl)cc4)ccc3s2)CC1`, the results for the inhibition in assay [1], in assay [2] and in assay [3] were 4.5%, 0.55% and 1.01%, respectively.
In the case of `CNCc1cccc2nc(-c3ccc(Cc4cc(Cl)ccc4OCC(C)C)o3)[nH]c12`, the inhibition was 4.31% in assay [1], 2.61% in assay [2] and 3.52% in assay [3].
Consider `O=C(Cc1ccccc1)NC(c1ccccc1)c1ccc2cccnc2c1O` (stereo not given), for which the results for the inhibition in assay [1], in assay [2] and in assay [3] were 2.31%, 0.51% and -1.17%, respectively.
Consider `COc1ccc(C2CC(=O)C3=C(C2)NC(C)=C(C(=O)OC2CCCC2)C3c2cccc(O)c2)cc1OC` (stereo not given), for which the inhibition in assay [1] was determined as 4.21%; in assay [2], 1.05%; in assay [3], 0.17%.
With `COc1ccc2nccc(CCN3CC(O)C(CNCc4ccc5c(n4)NC(=O)CS5)C3)c2n1` (stereo not given), the inhibition turned out to be 3.43% in assay [1], 3.49% in assay [2] and 4.07% in assay [3].
With `CN(C)CCNC(=O)N1CCCN(c2ncnc3cc(-c4ccc(Cl)cc4)sc23)CC1`, the inhibition was -0.35% in assay [1], -1.89% in assay [2] and 0.1% in assay [3].
On to `CN(C)c1ccc(/C=C2\S/C(=N\c3ccccc3)N(c3ccccc3)C2=O)cc1[N+](=O)[O-]`, for which the results for the inhibition in assay [1], in assay [2] and in assay [3] were 2.12%, 1.07% and -0.79%, respectively.
On to `CCNc1cc(C(=O)N[C@@H](Cc2ccccc2)[C@H](O)CNC23CCC(CC2)CC3)cc(N2CCCCS2(=O)=O)c1`, for which the values for the inhibition in assay [1], in assay [2] and in assay [3] were 0.73%, 0.04% and 0.09%, respectively.
With `O=C1Nc2ccc3ncccc3c2/C1=C/Nc1ccc(N2CCN(CCO)CC2)cc1`, the inhibition in assay [1] worked out at 2.74%; in assay [2] it was 2.28%; in assay [3], 2.47%.
Turning to `O=C(/C=C/c1ccc(Cl)c(Cl)c1)NCCCCCN1CCC(c2c[nH]c3c(-c4ccccc4)cccc23)CC1`, the inhibition in assay [1] worked out at 0.48%; in assay [2] it was 4.3%; in assay [3], 3.07%.
In the case of `CCOC(=O)c1ccc(OCCOc2ccccc2)cc1`, the figures for the inhibition in assay [1], in assay [2] and in assay [3] were -0.36%, 1.04% and 0.6%, respectively.
For `Cc1nc(C(C)Nc2nncc(-c3ccc(Cl)cc3)n2)cs1` (stereo not given), in that order: 1.13%, 0.17% and 1.17%.
For `CN1CCN(S(=O)(=O)c2cccc(Nc3nccc(N(C)c4ccc5c(c4)nc(NC(=O)c4cccs4)n5C)n3)c2)CC1`, the inhibition in assay [1] was -0.55%; in assay [2], 0.27%; in assay [3], 1.49%.
As for `COc1ccc(CNCc2ccccc2)cc1-c1ccc(S(=O)(=O)NCCN2CCCC2)c(F)c1`, the values for the inhibition in assay [1], in assay [2] and in assay [3] were 18.3%, 13% and 10.7%, respectively.
For `CS(=O)(=O)CCNCc1nc(-c2ccc3c(=O)[nH]cnc3c2)cs1`, in that order: 18.2%, 48% and 31.5%.
As to `CN(C(=O)c1snnc1-c1ccccc1)C1CCN(CCCCCNC(=O)/C=C/c2ccc(Cl)c(Cl)c2)CC1`, the inhibition in assay [1] turned out to be 3.47%; in assay [2], 0.39%; in assay [3], 3.46%.
As for `CN1CCN(CCCCCCNc2c3ccccc3nc3ccccc23)CC1`, the inhibition came to 27.1% in assay [1], 19.4% in assay [2] and 10.9% in assay [3].
As to `O=C1COC2(CN1CC1CCN(Cc3ccc(O)c(Cl)c3)C1)c1ccccc1-c1ccccc12` (stereo not given), the inhibition in assay [1] was -0.03%; in assay [2] it was -0.11%; in assay [3], -0.34%.
The like results for `O=C(Nc1cccc(C(F)(F)F)c1)c1ccc(S(=O)(=O)NCC2CCN(CC3CCCCC3)CC2)cc1` were, in that order, 3.47%, 2% and 3.8%.
With `CN(CCC(CCN1CCC(c2c[nH]c3ccccc23)CC1)c1ccccc1)C(=O)Nc1ccc(Cl)c(Cl)c1` (stereo not given), the inhibition in assay [1] turned out to be 2.82%; in assay [2], 0.21%; in assay [3], 0.72%.
Take `NCCNC(=O)c1ccc(-c2cnc3[nH]cc(-c4ccc(C(N)=O)cc4)c3c2)cc1`: the results for the inhibition in assay [1], in assay [2] and in assay [3] were 3.65%, 2.58% and 2.98%, respectively.
For `O=C(Nc1cccc(CN2CCCN(CC3CCCCC3)CC2)c1)c1ccc(Cl)c(Cl)c1`, in that order: 12.1%, 12.2% and 10.5%.
Take `CN(C)CCCOc1c(C(C)(C)C)cc(-c2cc(C(C)(C)C)c(OCCCN(C)C)c(C(C)(C)C)c2)cc1C(C)(C)C`: the inhibition amounted to 7.07% in assay [1], 4.77% in assay [2] and 3.12% in assay [3].
On to `CN1CCN(CCCNCc2cccc(-c3ccc(CNCCc4ccccc4)cc3)c2)CC1`, for which the inhibition in assay [1] is 2.41%; in assay [2], 3.07%; in assay [3], 1.49%.
For the compound `O=C(Nc1ccc(C(F)(F)F)cc1)c1ccc(S(=O)(=O)NC2CCN(CC3CCCCC3)CC2)cc1`, the values for the inhibition in assay [1], in assay [2] and in assay [3] were 1.19%, 0.54% and -1.52%, respectively.
The like results for `CCCCCCCN1CC[C@@H](CCCc2ccnc3ccc(OCCC4CCNCC4)cc23)[C@@H](CC)C1` were, in that order, 7.73%, 7.46% and 6.53%.
Take `SC(=Nc1ccc2c(c1)OCCO2)NN=Cc1ccccn1`: the inhibition was -0.28% in assay [1], -0.16% in assay [2] and 8.54% in assay [3].
For `CC(CN(C)C)C(=O)Nc1ccc(-c2ccc(-c3nc4ccccc4[nH]3)s2)cc1` (stereo not given), the inhibition was 2.59% in assay [1], 3.52% in assay [2] and 6.24% in assay [3].
